Shown is part of a subset that was picked to be rich in hits.
Tg IFNy HTS: T. gondii growth inhibition under IFN-gamma | Toxoplasma gondii growth in IFN-gamma-treated host cells; hits give low values | actives 3.8% (n = 69,000) | activity change, negative = inhibition, % (concentration not given with the values); in the data active means activity change below about -70%, passing the limit was not always enough;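 further: host cells are HeLa cells infected with Toxoplasma gondii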
Active calls of the source: *.

SMILES | Tg IFNy HTS
CCOC(=O)c1cnn(C)c1NS(=O)(=O)c1ccc(Cl)cc1 | -62
CCOCC1c2c(cnn2CC2CC2)CCN1C(=O)c1cccn1C (stereo unspecified) | -4
CCOC(=O)c1c(-c2ccccc2)csc1NC(C)=O | 72
COc1ccc2c3c(n(C)c2c1)[C@H](CO)N(C(=O)NC1CCCCC1)CC31CCN(C)CC1 | 89
CCCCOc1ccc(C(=O)CCN(CC)CC)cc1 | 69
C[C@@H]1COC(Nc2ccc3ncnc(Nc4ccc(OCc5nccs5)c(Cl)c4)c3c2)=N1 | -73*
Cc1oc(-c2ccc(NC(=O)c3ccc(Br)cc3)cc2)nc1Cn1cccn1 | -53
CCOC(=O)c1c(NC(=O)CCn2cnc3ccccc3c2=O)sc(C)c1C | -21
C[C@@H]1CN([C@H](C)CO)S(=O)(=O)c2ccc(C#Cc3ccccc3F)cc2O[C@@H]1CN(C)C(=O)Cc1cccnc1 | -99*
COc1ccc(-c2nc(C)c(CCNS(=O)(=O)c3ccc(Oc4ccccc4)cc3)s2)cc1OC | -97*
Cc1cc(C)nc(N2CCC(CNC(=O)c3cc(C(C)(C)C)[nH]n3)CC2)n1 | -77*
Cc1ccc2c(c1C)-n1cccc1C1(CCN(C(=O)CC(C)C)CC1)N2 | 18
CNCCOc1cccc(-c2cccc(O)c2)c1 | -7
COc1ccc(-c2ccc3ncc4c(c3c2)n(-c2ccc(N3CCNCC3)c(C(F)(F)F)c2)c(=O)n4C)cn1 | -90*
COc1ccc(S(=O)(=O)Nc2cncc(C(=O)Nc3cccc(Cl)c3)c2)cc1OC | 8
Fc1ccc(CN2CCc3nc(N4CCOCC4)nc(NC4CC4)c3C2)cc1 | 14
Cc1nc(C)c(C(=O)NCc2cc(=O)n3[nH]c(-c4ccccn4)cc3n2)s1 | -11
COc1cccc(NC(=O)Nc2ccc3c(c2)C(=O)N(C)C[C@@H](OC)[C@H](C)CN[C@@H](C)CO3)c1 | -34
CO[C@@H]1CN(C)C(=O)c2cc(NC(=O)C3CC3)ccc2OC[C@H](C)N(Cc2cc(F)ccc2F)C[C@@H]1C | -59
Cc1nc(-c2cc(C(=O)NCC3CCCO3)c3ccccn23)cn1C (stereo unspecified) | 373
O=C(NC[C@H]1CCCN(C(=O)c2cnccn2)C1)c1cccs1 | 13
O=C(COc1ccccn1)Nc1cccc(CCc2ccncc2)c1 | -25
Cc1ccc(S(=O)(=O)N(C)C[C@@H]2Oc3cc(C#CC4CCCC4)ccc3S(=O)(=O)N([C@@H](C)CO)C[C@H]2C)cc1 | -109*
COc1ccc(NC(=O)N2C[C@@H]3N[C@H](C2)C3c2ccc(-c3ccncc3)cc2)cc1 (stereo partly specified) | -3
CCc1nc2cc(NC(=O)COc3ccccc3-c3nc(C)no3)ccc2n1CC | -74*
SMILES | Tg IFNy HTS
CN1[C@H]2CC[C@@H]1CN(C(=O)c1ccc(-n3cnnc3)cc1)CC2 | 3
COC[C@H](NC(=O)c1cnc(C)s1)C(=O)N[C@@H](COC)C(=O)N[C@@H](Cc1ccccc1)C(=O)C1(C)CO1 (stereo partly specified) | -77*
C[C@H](CO)N1C[C@H](C)[C@@H](CN(C)Cc2ccc(Cl)c(Cl)c2)OCCCC[C@H](C)Oc2ccc(NS(=O)(=O)c3cccs3)cc2C1=O | -173*
CCOc1ccc(C(=O)NCCc2sc(-c3cccc(C)c3)nc2C)cc1 | 117
Clc1ccccc1CSc1nc(NCc2ccccc2)c2ccccc2n1 | -49
CC(Oc1ccccc1-c1ccc(-c2ccn[nH]2)cc1)C(N)=O (stereo unspecified) | 13
CCc1ccc(S(=O)(=O)N2CCc3nc(-c4cccc(OC)c4)sc3C2)cc1 | -46
CC(C)(C)n1nnnc1CN1CCC(NC(=O)c2ccccc2)CC1 | -31
Cc1c(-c2ccccc2)n[nH]c1C(=O)N1CCC(c2ccccc2C(=O)O)C1 (stereo unspecified) | -6
O=S(=O)(Nc1ccc(F)c(F)c1)c1ccc(F)cc1 | 6
CNC(=O)[C@H]1C[C@@H]2CN(Cc3ccoc3)C[C@@H]2N1C | -2
COc1ccc(-c2cc(C(F)(F)F)nn2-c2nc(-c3ccc(C)cc3)cs2)cc1 | 28
CC(=O)[C@H]1CCC2C3CC=C4C[C@@H](O)CC[C@]4(C)C3CC[C@@]21C (stereo partly specified) | 11
Cc1oc(-c2ccc(NC(=O)c3ccsc3)cc2)nc1Cn1cccn1 | 120
CCc1nc(-c2nccn2CCC2COc3ccccc3O2)c(C)[nH]1 (stereo unspecified) | 181
COc1ccc2[nH]c(C(=O)N3CCC(O)(CO)CC3)c(C)c2c1 | 12
Cc1oc2c(O)c(O)ccc2c(=O)c1-c1ccccc1 | 43
CN(C)c1ccc(C(=O)c2ccccc2)cc1 | 13
c1cc(-c2nccn2CCn2ccnc2)ccn1 | -50
CCOC(=O)c1cnc2ccccc2c1NCCO | 13
CCCn1ccnc1CN1CCC(c2ccnc(-c3ccncc3)c2)C1 (stereo unspecified) | 4
Fc1ccc(-c2cccc(-n3cnnc3)c2)c(Cl)c1 | -20
Cc1ccc(C(=O)Nc2ccc(Oc3cc4cnn(C)c4cc3-c3cn[nH]c3)c(F)c2)c(=O)n1-c1ccc(F)cc1 | -74*
Cc1ccccc1-c1ccc(C2[C@@H]3CN(S(=O)(=O)Cc4ccccc4)C[C@H]2N3)cc1 (stereo partly specified) | -77*
Cc1nccn1C(C(=O)O)c1ccccc1 (stereo unspecified) | 34
SMILES | Tg IFNy HTS
Cc1ccc(S(=O)(=O)Nc2ccc3c(c2)C(=O)N([C@H](C)CO)C[C@H](C)[C@H](CN(C)S(=O)(=O)c2cccs2)OCCCC[C@@H](C)O3)cc1 | -19
CCn1c(-c2cc(NC(=O)c3cccnc3)n[nH]2)cc2c(OC)cccc21 | -48
Cc1cnc(NC(C)Cc2cccnc2)nc1N(C)C (stereo unspecified) | 3
CC1CCN(c2ncnc3c2cnn3CC(=O)Nc2cccc(Cl)c2)CC1 | -87*
COc1ccccc1-c1nc(Cn2nnc(C(=O)Nc3ccc(F)cc3F)c2C)c(C)o1 | 54
Cc1c(-c2ccc(O)cc2)n(Cc2ccc(OCCN3CCCCCC3)cc2)c2ccc(O)cc12 | -76*
CN(C)C(=O)N1CCO[C@@H]2[C@H]1CC[C@H]2OCC1CCOCC1 | -72*
O=C1CC2(CCN(C(=O)CC(c3ccccc3)c3ccccc3)CC2)CN1 | 14
O=C(Cn1nc2oc3ccccc3n2c1=O)N1CCCCC1 | 52
COc1ccccc1OCC(=O)NCCc1csc(-c2ccc(F)cc2)n1 | 110
COc1cccc(CNC(=O)CN2CCC3(CC2)N=C(c2ccc(C)c(C)c2)C(=O)N3)c1 | -11
Cc1cc2oc(=O)cc(C)c2cc1NC(=O)CCN1CCCCCC1=O | 82
C[C@H](CO)N1C[C@H](C)[C@H](CN(C)Cc2ccncc2)OCCCC[C@H](C)Oc2ccc(NS(=O)(=O)c3ccc(Cl)cc3)cc2C1=O | -55
CCOc1ccccc1-c1nc(CN(c2ccccc2OC)S(=O)(=O)c2ccccc2)c(C)o1 | -56
O=c1cc(-c2ccccc2)c2cc(Cl)c(O)cc2o1 | -1
CCCN(Cc1nccn1C)C(=O)C12CNCC1CNC2 (stereo unspecified) | -8
COc1ccccc1/C=C/CN1C[C@@H](c2ccc(NC(C)=O)cc2)[C@@]2(CCCC(=O)N2)C1 | -3
COc1ccc(/C=C/CN2CCC3(CC2)C(=O)N(C)C(=O)N3CC(C)C)cc1 | 17
Cc1nc(C(C)N(C)Cc2ccc(N(C)C)nc2)c(C)s1 (stereo unspecified) | -2

Screening results (PubChem)
